Experimental findings from PubChem BioAssay (Tox21) are described below.

Records with an inconclusive call do not appear. Unmarked numbers belong to inactive results. Activity calls are given as the source filed them. Calls follow the shape of the dose curve; as a rule, active = well fitted activation curve with a large enough effect in the repeat runs; inconclusive = weak or mixed curves; inactive = flat fitted curve, though single readings scatter.
% is scaled to controls: 0 for no effect and ±100 for the full control effect; potency is read from the fitted curve at half-maximal effect.

This test in a line: A CellTox Green Cytotoxicity Assay to monitor cytotoxicity in HEK293 cells - 32 hour (AID 1224881). Also: nearly all actives have a fitted effect of over 40% in size. The conditions noted are these: CellTox Green fluorescence; series mostly up to 76.8 µM; cytotoxicity increase: at the top concentration. The text has this:
National Center for Advancing Translational Sciences [NCATS]
NIH Chemical Genomics Center [NCGC]
U.S. Environmental Protection Agency [EPA]
National Institutes of Environmental Health Sciences [NIEHS]
National Toxicology Program [NTP]
Cell-based models are critical for drug discovery. Determining the natural cytotoxic effects resulting from test compounds is an essential research activity. A CellTox Green Cytotoxicity Assay to monitor cytotoxicity in real time of continues cell culture during 40 hours of the compound treatment was used to screen Tox21 10K library compounds in Hek293 cells. CellTox Green Cytotoxicity Assay is a nonlytic, homogeneous, biofluorescent method to measure cytotoxicity in cell culture after experimental manipulation. The assay system uses a proprietary asymmetric cyanine dye that is excluded from viable cells but preferentially stains the dead cell's DNA. […] Viable cells produce no appreciable increases in fluorescence. Therefore, the fluorescence signal produced by the binding interaction with dead cell DNA is proportional to cytotoxicity.
The mixture of Hek293 cell suspension and reagents were dispensed at 600cells/6 ul/well in 1536-well tissue culture treated black solid bottom plates using a Multidrop dispenser. After the assay plates were incubated at a 37 C/5% CO2 incubator for 5 hours, 23 nL of compounds dissolved in DMSO, positive and negative controls was transferred to the assay plate by a pintool work station. The plates were incubated at 37 C for 40 hours. The fluorescence intensity were measured at 0h, 8h, 16h, 24h, 32h and 40h time points using ViewLux plate reader during compound treatment.
On to `CCOC(=O)COc1cc(-c2nn(C)c(OC(F)F)c2Cl)c(F)cc1Cl`, for which the “cytotoxicity increase” value is -7.01%.

With `CC(c1ccc(O)cc1)(c1ccc(O)cc1)c1ccc(O)cc1`, the “cytotoxicity increase” value is 3.08%.

With `O=C(NCc1cccnc1)Nc1ccc([N+](=O)[O-])cc1`, the “cytotoxicity increase” value is 21%.

On to `NC(=O)C(Cl)(Cl)Cl`, for which the “cytotoxicity increase” value is 16.2%.

On to `CCCCNP(N)(N)=S`, for which the “cytotoxicity increase” value was -8.37%.

On to `CCCCc1c(C)nc(NCC)nc1OS(=O)(=O)N(C)C`, for which the “cytotoxicity increase” value is 1.74%.

Take `O=S1(=O)OC(c2cc(Br)c(O)c(Br)c2)(c2cc(Br)c(O)c(Br)c2)c2ccccc21`: the “cytotoxicity increase” value was -22.2%.

On to `Cl/C=C\Cl`, for which the “cytotoxicity increase” value was -4.56%.

For the compound `c1cc2ccc3cccc4ccc(c1)c2c34`, the “cytotoxicity increase” value was -5.07%.

For `Cn1cc[n+](C)c1` (tested in a mixture with another compound), the “cytotoxicity increase” value was -4.28%.

Regarding `CC(=O)c1cc2c(cc1C)C(C)(C)C(C)CC2(C)C` (stereo not given), the Potency was 19.5 µM (active).

For `Cc1ccccc1CCl`, the “cytotoxicity increase” value was -6.89%.

Take `CC(C)(Cl)[N+](=O)[O-]`: the “cytotoxicity increase” value is 4.95%.

Regarding `CCCCN=C=O`, the “cytotoxicity increase” value was -9.01%.

In the case of `O=[N+]([O-])C(Br)(CO)CO`, the “cytotoxicity increase” value was 26.7%.

For `ClCC(Br)CBr` (stereo not given), the “cytotoxicity increase” value is -2.4%.

With `COCC(C)N(C(=O)CCl)c1c(C)csc1C` (stereo not given), the “cytotoxicity increase” value was -0.682%.

On to `CC(C)O.CC(C)O.OCCN(CCO)CCO.OCCN(CCO)CCO.[Ti]`, for which the “cytotoxicity increase” value is -5.54%.

For `O=Cc1ccc2c(c1)OCO2`, the “cytotoxicity increase” value was -2.76%.

On to `CCCCCCCCCCOC(=O)c1ccccc1C(=O)OCCCCCCCCCC`, for which the “cytotoxicity increase” value is -14.4%.

Regarding `C=CC(=O)OCC(C)O` (stereo not given), the “cytotoxicity increase” value was -3.97%.

As to `CN(C)c1ccc(N(C)C)cc1`, the “cytotoxicity increase” value is -0.398%.

Consider `CCOP(=S)(OCC)SCSCC`, for which the “cytotoxicity increase” value was 1.15%.

For the compound `O=C(Nc1ccccc1)Nc1cnns1`, the “cytotoxicity increase” value was 2.75%.

Turning to `CCOP(=S)(OCC)Oc1cc(Cl)c(Br)cc1Cl`, the “cytotoxicity increase” value is 21.9%.

For `CCCCC(CC)COP(=O)(Oc1ccccc1)Oc1ccccc1` (stereo not given), the “cytotoxicity increase” value was 1.03%.

As for `OC(c1ccc(Cl)cc1)(c1ccc(Cl)cc1)c1cccnc1`, the “cytotoxicity increase” value was -3.43%.

With `CCOC(=O)CBr`, the “cytotoxicity increase” value was -1.82%.

In the case of `CS/C(C)=N/OC(=O)N(C)SN(C)C(=O)O/N=C(\C)SC`, the Potency was 54.9 µM (active).

For `Nc1ccc(N=Nc2ccc(-c3ccc(N=Nc4c(S(=O)(=O)O)cc5cc(S(=O)(=O)O)c(N=Nc6ccccc6)c(O)c5c4N)cc3)cc2)c(N)c1`, the “cytotoxicity increase” value was 5.59% [at 35.3 µM].

Consider `COC(N)=O`, for which the “cytotoxicity increase” value is 2.91%.

`IC(I)=C(I)I`: the Potency was 54.9 µM (active).

For `O=C1c2ccccc2C(=O)C1C(=O)C(c1ccccc1)c1ccccc1`, the “cytotoxicity increase” value is -15.3% [at 35.3 µM].

Turning to `O=C(CCl)c1ccc(Cl)cc1Cl`, the Potency was 8.49 µM (active).

For `O=C=Nc1ccc(Cl)cc1`, the “cytotoxicity increase” value is 5.91%.

Consider `CN1C(=O)C(O)N=C(c2ccccc2)c2cc(Cl)ccc21` (stereo not given), for which the “cytotoxicity increase” value was 8.04%.

Regarding `CC1Sc2c(C(=O)O)c(=O)c3cc(F)c(N4CCNCC4)cc3n21` (stereo not given), the “cytotoxicity increase” value is -6.25% [at 35.3 µM].

As to `Cc1ccc(-c2c(Cl)nc(C#N)n2S(=O)(=O)N(C)C)cc1`, the “cytotoxicity increase” value is 1.93%.

`Nc1nc(=S)[nH][nH]1`: the “cytotoxicity increase” value is 2.72%.

Turning to `CC(C)N(CCC(C(N)=O)(c1ccccc1)c1ccccn1)C(C)C` (stereo not given), the “cytotoxicity increase” value is -5.14% [at 35.3 µM].
